Where “and” joins values, the source holds several entries; their conditions need not be identical. Equal entries are not always repeated. In all, about 140,000 compounds went through this assay and about 80 (0.06%) were called active. The sample as a whole holds a higher share of actives than the screen did. Values without a mark were called inactive. Rule as the data show it: active = displacement above about 50%; inactive = the rest.
Each molecule was assayed against Heat shock 70 kDa protein 1A (Homo sapiens) (UniProt P0DMV8) (assay: Hsp70 inhibitors, probe displacement, primary screen, biochemical, fluorescence polarization (AID 583;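 also: plate controls were vehicle for no effect and reference ligand for full effect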)). Conditions: mP, at 20 µM, active compounds read high.
Chain of Heat shock 70 kDa protein 1A (Homo sapiens) (P0DMV8 whole entry, looked up): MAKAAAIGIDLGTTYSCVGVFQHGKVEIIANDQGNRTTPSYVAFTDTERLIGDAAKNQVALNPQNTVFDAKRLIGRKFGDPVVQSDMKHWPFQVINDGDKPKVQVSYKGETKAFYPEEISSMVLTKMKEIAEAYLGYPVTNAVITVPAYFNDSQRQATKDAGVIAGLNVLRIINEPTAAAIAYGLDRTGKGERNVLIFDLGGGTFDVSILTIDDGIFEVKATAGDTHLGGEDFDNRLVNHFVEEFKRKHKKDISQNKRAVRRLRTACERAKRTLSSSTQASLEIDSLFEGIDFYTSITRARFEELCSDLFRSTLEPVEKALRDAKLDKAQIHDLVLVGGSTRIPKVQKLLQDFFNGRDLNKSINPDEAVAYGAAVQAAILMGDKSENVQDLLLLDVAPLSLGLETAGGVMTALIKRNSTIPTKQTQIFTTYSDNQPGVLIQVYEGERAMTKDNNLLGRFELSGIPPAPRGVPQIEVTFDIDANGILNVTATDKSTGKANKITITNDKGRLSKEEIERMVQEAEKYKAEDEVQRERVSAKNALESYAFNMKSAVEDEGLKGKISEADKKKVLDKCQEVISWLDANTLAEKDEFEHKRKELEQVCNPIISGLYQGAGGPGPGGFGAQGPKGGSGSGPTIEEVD

Compound | displacement
COc1cc(C(=O)NC2CC3CCCC(C2)N3CC(=O)Nc2ccccc2)cc(OC)c1OC (centres undefined) | 2%
N#Cc1cc2c(nc1SCc1ccc(Br)cc1)CCCC2 | -3.8%
O=C(Nc1cccc2nsnc12)c1ccc(Cl)cc1Cl | 3.7%
O=C(O)CCN1C(=O)/C(=C2\C(=O)N(Cc3ccccc3Cl)c3ccccc32)SC1=S | 53.2% (active)
COc1cc(/C=C2/SC(=S)NC2=O)cc(Cl)c1OCc1cccc2ccccc12 | 99.9% (active)
O=C(O)CCCCCN1C(=O)/C(=C2/C(=O)N(CC(=O)O)c3ccccc32)SC1=S | 5.6%
CC(=O)NS(=O)(=O)c1ccc(NC(=O)c2ccc([N+](=O)[O-])c(C)c2)cc1 | 61.3% (active)
COc1ccc(NC(=O)Cn2nc(C)c3ccccc3c2=O)cc1 | -1%
COC(=O)c1cc(C#N)c(SCc2ccccc2)nc1C | -5%
N#Cc1cccc(-n2c(-c3ccccc3)nnc2-c2ccccc2)c1C#N | -2.8%
CN(C)c1ccc(/C=C2/SC(N=Nc3c(O)[nH]c4ccccc34)=NC2=O)cc1 | 17.1%
O=C1N=C(N=Nc2c(O)[nH]c3ccccc23)S/C1=C/c1ccc(Br)cc1 | 82.1% (active)
Cc1ccc(C)n1-c1ccccc1C(=O)O | 92.7% (active)
Cc1cccc(N2C(=O)NC(=O)/C(=C/c3ccc(N(C)C)c(Br)c3)C2=O)c1 | 0.9%
COCCOC(=O)c1ccc(NC(=O)COc2ccc(C)cc2)cc1 | 3.9%
Cc1oc(-c2ccc(Cl)cc2)nc1CN1CCCC(C(=O)NCc2ccco2)C1 (centres undefined) | 0.5%
O=C(O)c1ccc(CN2CCOCC2)cc1 | 0%
Cc1ccc(C)n1-c1ccc(O)c(C(=O)O)c1 | 98.2% (active)
CCOC(=O)c1c(NC(=O)c2cccnc2)sc2c1CCC2 | -2%
Cc1nc(=O)c(-c2ccccc2)c(C)n1-c1ccc(C(=O)O)c(O)c1 | 0.2%
N#Cc1c2c(c(NCCCCO)n3c1nc1ccccc13)CCC2 | 55% (active)
Cc1ccc(NC(=O)c2ccccc2O)cc1 | 2.2%
Cc1ccc(C)n1-c1ccc(C(=O)O)cc1 | 16%
O=C(NN1CCOCC1)c1cc2ccccc2oc1=O | 1.1%

Compound | displacement
CN(C)CCCNc1c2c(c(C#N)c3nc4ccccc4n13)CCC2 | 3.6%
Cc1cc(Cl)c2cc(C(=O)O)ccc2n1 | 2.8%
O=C(NCc1ccc2c(c1)OCO2)C1COc2ccccc2O1 (centres undefined) | 3.3%
CCN1C(=O)/C(=C2\SC(=O)N(Cc3ccccc3)C2=O)c2ccccc21 | -2.9%
Cc1ccc(C)n1-c1ccc(Cl)c(C(=O)O)c1 | 83.5% (active)
Cc1ccc(N2C(=O)NC(=O)/C(=C\c3ccc(I)o3)C2=O)cc1 | 6.1%
Cc1ccc(C)n1-c1cc(C(=O)O)ccc1O | 27%
O=C(NCCc1ccccc1)c1cnc2sccn2c1=O | -1.6%
Cc1cc(C)c(NC(=O)c2c(-c3ccccc3)noc2C)c(C)c1 | 1.9%
COc1ccc(Cn2c3nc4ccccc4nc3c3c(=O)n(Cc4ccco4)c(C)nc32)cc1 | 2.5%
CC(=O)NS(=O)(=O)c1ccc(NC(=O)c2ccc([N+](=O)[O-])cc2)cc1 | 6.8%
O=c1nc(/C=C/c2cc([N+](=O)[O-])ccc2Cl)cc(C(F)(F)F)[nH]1 | 3.5%
Cc1nc(=O)c(-c2ccccc2)c(C)n1-c1ccccc1C(=O)O | 6.5%
CC1CCCCN1CCNC(=O)CC1Oc2ccccc2NC1=O (centres undefined) | 9.4%
CC(C)c1c(O)nc(SCC(=O)Nc2ccc3c(c2)CCC3)[nH]c1=O | 1.5%
CC1=C(C(=O)Nc2ccccn2)C(c2cccnc2)n2nnnc2N1 (centres undefined) | 1.5%
Cc1nn(-c2ccc(F)cc2)c(C)c1NS(=O)(=O)c1ccc(Cl)cc1 | 1%
Cc1c(Cl)cccc1N=C1NC(=O)/C(=C/c2ccc(O)c([N+](=O)[O-])c2)S1 | 13.2%
COCC(=O)Nc1nc(-c2ccccc2)c(C)s1 | -1.9%
C=CCn1c2ccccc2c2nnc(SCC(=O)Nc3sc4c(c3C#N)CCCC4)nc21 | -2%
CCOc1cc(/C=C2/SC(=S)NC2=O)cc(Cl)c1OCc1ccc(Cl)cc1Cl | 4.9%
Nc1nc(CSc2nc3ccccc3[nH]2)cs1 | -1.6%
COc1ccc(OC)c(NC(=S)NC(NC(=O)Cc2ccccc2)C(Cl)(Cl)Cl)c1 (centres undefined) | -6.4%
COC(=O)c1ccc(C(=O)OC)c(NC(=O)CSc2nnc(-c3ccccc3Cl)o2)c1 | 1.6%

Compound | displacement
COCCOC(=O)c1ccc(NC(=O)COc2cc(C)c(Cl)c(C)c2)cc1 | 0.2%
O=[N+]([O-])c1cc(NS(=O)(=O)Cc2ccccc2)ccc1F | 3.6%
O=C(COc1ccc([N+](=O)[O-])cc1)Nc1cccc(Cl)c1Cl | 2.1%
COc1cc(/C=C2/SC(=S)NC2=O)cc(Cl)c1OCc1ccccc1F | -0.4%
O=C(Nc1ccc(N2CCOCC2)cc1)Nc1ccc2nc(-c3ccco3)c(-c3ccco3)nc2c1 | 1.1%
N#C/C(=C\c1ccc(-c2ccc(C(=O)O)cc2)o1)C(=O)NCc1ccco1 | -4.4%
O=C1NC(=O)N(c2ccccc2F)C(=O)/C1=C/c1ccc(I)o1 | 20.6%
O=C(CNC(=O)c1ccc(Cl)cc1Cl)c1ccccc1 | 1.6%
COc1ccccc1/C=N/NC(=O)C(=O)NCc1ccccn1 | -2.8%
CCOC(=O)c1ccc(N2N=C(C)/C(=C/C=C/c3ccco3)C2=O)cc1 | 0.7%
CC(C)c1ccc(NC(=O)C(c2ccc3c(c2)OCO3)N2CCC3(CC2)OCCO3)cc1 (centres undefined) | -2.7%
Cc1ccc([N+](=O)[O-])cc1-c1ccc(/C=C(\C#N)C(=O)NCc2ccco2)o1 | 75.7% (active)
COc1cc(/C=C2\SC(=Nc3ccc(C)c(Cl)c3)NC2=O)ccc1O | -0.7%
CCN(CC)CCCOc1c(Cl)cccc1Cl | 0.3%
Cc1c(C(=O)Nc2ccc3oc(-c4ccc(Cl)cc4Cl)nc3c2)cccc1[N+](=O)[O-] | -1.5%
O=C(O)C1Nc2ccc([N+](=O)[O-])cc2C2C=CCC12 (centres undefined) | 102% (active)
CC1=C(C(=O)Nc2ccccc2C)C(c2ccc(C)o2)N2C(=O)CSC2=N1 (centres undefined) | 1.1%
Brc1ccc(/C=N/c2ncn[nH]2)cc1 | 3.3%
Cc1ccc(-c2cc(C(=O)N/N=C/c3ccc([N+](=O)[O-])cc3)[nH]n2)cc1 | 1.8%
O=C(O)C1Nc2c(O)cccc2C2C=CCC12 (centres undefined) | 16.1%
Cc1ccc(NC(=O)c2ccccc2Br)cc1 | 1.9%
Cc1c(NC(=O)c2ccccc2[N+](=O)[O-])cccc1-c1nc2cc(Cl)ccc2o1 | 60.1% (active)
O=C1NC(=S)N(c2ccccc2F)C(=O)/C1=C/c1ccc(OCc2cccc(C(=O)O)c2)cc1 | 51.5% (active)
Cc1cc(N)ccc1-n1c(C)ccc1C | -2.7%

Compound | displacement
COc1ccc(C(=O)Nc2ccc(S(=O)(=O)NC(C)=O)cc2)cc1[N+](=O)[O-] | 3.6%
O=C(O)c1cccc(N2C(=O)CCC2=O)c1 | 3.8%
COc1ccc(CC(=O)c2cc(OC)c(OC)cc2CC(=O)O)cc1OC | -0.7%
O=C1c2oc3ccc(F)cc3c(=O)c2C(c2ccccc2)N1CC1CCCO1 (centres undefined) | -3.1%
NC(=O)c1ccc(NC(=O)Cc2ccc(Cl)cc2)cc1 | -3.6%
CC1=C(C)CC2C(=O)N(c3ccc(Br)cc3)C(=O)C2C1 (centres undefined) | 4.3%
Cc1ccc(NC2=C(Cl)C(=O)N(c3ccccc3Cl)C2=O)cc1C | 0.5%
Nc1ccc(S(=O)(=O)O)c2cccc(S(=O)(=O)O)c12 | 6.4%
COc1ccccc1NC1=NC2(CCCCC2)N=C(N)N1 | 97.6% (active)
CCOc1cc(CNn2cnnc2)cc(Br)c1OCC(=O)NC1CCCCC1 | 5.5%
COc1ccc(OC)c(NC2=NC3(CCCCC3)N=C(N)N2)c1 | -6.7% and 3.4%
CC(C)c1ccc(-c2nc(N)c3c(=O)oc4ccccc4c3n2)cc1 | 0.4%
COc1ccc2[nH]c(=O)c(CN(C(=O)c3ccco3)C3CCCCC3)cc2c1 | -0.4%
O=C1CC(c2ccccc2)c2ccc(O)cc2O1 (centres undefined) | 2.6%
COc1ccc(OC)c(NC2=NC3(CCCC3)N=C(N)N2)c1 | 0.2% and -1.2%
O=[N+]([O-])c1ccc(C2Nc3ccc([N+](=O)[O-])cc3C3C=CCC32)cc1 (centres undefined) | 0.4%
CC(=O)C1=C(C)NC(SCC(N)=O)=C(C#N)C1c1cccnc1 (centres undefined) | -1.1%
O=C(c1ccc(N2CCN(C(=O)c3ccccc3Br)CC2)cc1)c1cccc(F)c1 | 83.6% (active)
COc1ccccc1N1C(=O)C(=Cc2cccn2C)C(=O)NC1=S | 69.9% (active)
O=C1c2cccc3cccc(c23)C(=O)N1c1ccc2c(c1)OCO2 | -2.6%
COc1cccc(-c2nc3ccccc3c(=O)o2)c1 | -0.1%
COc1cc(/C=C2/SC(=S)NC2=O)cc(Cl)c1OCc1ccc(Cl)cc1Cl | 94.8% (active)

From PubChem BioAssay AID583 (Sanford-Burnham Center for Chemical Genomics, 2007)
